In the supplement of paper PMC6522484:
± gives the standard deviation of the averaged measurements.

Legend:
DLD1 [1] = experiment: cell viability (CellTiter-Glo) relative to plate median (fraction of plate median); higher = more viable cells; settings: 5 µM; treatment time 24 h; reporter: 7TFP
How it was run: (§1)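 Each entry is a luminescence signal normalised to the plate median, averaged over independent replicates. The replicate count was two, and the cells were colorectal cancer lines with stable lentiviral TCF/Wnt firefly luciferase reporters exposed to library compounds at a final 5 µM for 24 h. Firefly luciferase and CellTiterGlo were measured on parallel plates.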

HCT116 = experiment: as above; settings: 5 µM; treatment time 24 h; reporter: TCF4/Wnt
How it was run: as §1

SW480 [2] = experiment: as above; settings: 5 µM; treatment time 24 h; reporter: 7TFP
How it was run: as §1

DLD1 [3] = experiment: TCF/Wnt firefly luciferase reporter signal relative to plate median (fraction of plate median); higher = higher Wnt reporter signal; settings: 5 µM; treatment time 24 h; reporter: 7TFP
How it was run: as §1

SW480 [4] = experiment: as above; settings: 5 µM; treatment time 24 h; reporter: 7TFP
How it was run: as §1

SMILES	cell viability (DLD1 [1])	cell viability (HCT116)	cell viability (SW480 [2])	TCF/Wnt firefly luciferase reporter signal (DLD1 [3])	TCF/Wnt firefly luciferase reporter signal (SW480 [4])
Cn1c(=O)[nH]c2ncn(C)c2c1=O	0.987 ± 0.13	1.04 ± 0.021	1.02	1.05 ± 0.13	1.02 ± 0.072
COc1cc(Cc2cnc(N)nc2N)cc(OC)c1OC	0.988 ± 0.013	1 ± 0.15	0.991 ± 0.013	1 ± 0.057	0.831 ± 0.17
COc1cc(CO)cc2c1C(=O)c1c(O)cc(O)cc1C2=O [Carviolin]	0.883 ± 0.19	0.93 ± 0.018	0.99 ± 0.0014	0.811 ± 0.1	0.963 ± 0.044
CC(=O)O[C@@H]1C[C@H]2C(C)(C)C(=O)CC[C@]2(C)[C@H]2CC[C@@]3(C)[C@H](c4ccoc4)OC(=O)[C@H]4O[C@]43[C@@]21C	0.999 ± 0.086	0.986 ± 0.011	1.01 ± 0.026	0.949 ± 0.087	0.899 ± 0.021
COc1ccc(-c2cc(=O)c3c(O)cc(O[C@H]4O[C@H](CO[C@@H]5O[C@@H](C)[C@H](O)[C@@H](O)[C@H]5O)[C@@H](O)[C@H](O)[C@H]4O)cc3o2)cc1	0.995 ± 0.079	0.88 ± 0.1	0.979 ± 0.059	1.02 ± 0.029	0.9475 ± 0.00071
Nc1cc(C(Cl)=C(Cl)Cl)c(S(N)(=O)=O)cc1S(N)(=O)=O	0.9995 ± 0.00071	1.125 ± 0.0071	1.03 ± 0.014	1.17 ± 0.11	1.1 ± 0.078
COc1cc(OC)c2c(c1Cl)O[C@@]1(C(=O)CC(=O)C[C@H]1C)C2=O	1.02 ± 0.014	0.983 ± 0.14	1.005 ± 0.0071	1.13 ± 0.057	1.02 ± 0.028
CC(=O)OCC1=C(C(=O)O)N2C(=O)[C@@H](NC(=O)CSc3ccncc3)[C@H]2SC1	1.05	1.065 ± 0.0071	1.14 ± 0.14	0.985 ± 0.016	1.06 ± 0.057
NC(=O)c1ncn([C@@H]2O[C@H](CO)[C@@H](O)[C@H]2O)n1	1.12 ± 0.035	1.04 ± 0.064	1.01 ± 0.021	1.22 ± 0.23	0.986 ± 0.09
OCc1ccccc1O	1.11 ± 0.14	1.19 ± 0.035	1.14 ± 0.05	1.06 ± 0.12	0.866 ± 0.042
CCCCC(=O)O[C@H]1CC[C@H]2[C@@H]3CCc4cc(O)ccc4[C@H]3CC[C@]12C	1.07 ± 0.042	1.01 ± 0.052	1 ± 0.036	0.956 ± 0.25	1.04 ± 0.11
C/C1=C2/[N-][C@H]([C@H](CC(N)=O)[C@@]2(C)CCC(=O)NC[C@@H](C)OP(=O)([O-])O[C@H]2[C@@H](O)[C@@H](n3cnc4cc(C)c(C)cc43)O[C@@H]2CO)[C@]2(C)N=C(/C(C)=C3N=C(/C=C4N=C1[C@@H](CCC(N)=O)C\4(C)C)[C@@H](CCC(N)=O)[C@]\3(C)CC(N)=O)[C@@H](CCC(N)=O)[C@]2(C)CC(N)=O.[CH2-][C@H]1O[C@H](n2cnc3c(N)ncnc32)[C@@H](O)[C@H]1O.[Co+3]	0.933 ± 0.021	0.964 ± 0.18	0.998 ± 0.045	0.968 ± 0.13	0.971 ± 0.2
CCCN(CCC)C(=O)C(CCC(=O)O)NC(=O)c1ccccc1 (stereo not given)	0.921 ± 0.057	1.06 ± 0.035	0.904 ± 0.024	1.01 ± 0.024	1.06 ± 0.05
C=CCCCCCCCCCCCC(O)CC(O)CO (stereo not given)	1.1 ± 0.099	1.05 ± 0.11	1.05 ± 0.05	0.964 ± 0.05	1.03 ± 0.042
Cc1c(C(N)=O)cc([N+](=O)[O-])cc1[N+](=O)[O-]	0.985 ± 0.035	0.926 ± 0.15	0.981 ± 0.056	0.9 ± 0.05	0.9925 ± 0.0064
N=C(N)NC(=O)c1nc(Cl)c(N)nc1N	0.963 ± 0.067	0.988 ± 0.046	1.01 ± 0.057	0.937 ± 0.024	1 ± 0.084
O=C1NC(Cc2ccc(O)cc2)C(=O)N2CCCC12 (stereo not given) [cyclo(prolyltyrosyl)]	0.9655 ± 0.0021	0.95 ± 0.023	1.025 ± 0.0071	0.998 ± 0.2	0.887 ± 0.05
CO/N=C(\C(=O)N[C@@H]1C(=O)N2C(C(=O)O)=C(CSc3nc(=O)c(O)nn3C)CS[C@H]12)c1csc(N)n1	1.06 ± 0.071	1.06 ± 0.071	0.98 ± 0.071	1.1 ± 0.14	0.96 ± 0.057
Nc1nc(=O)c2nc(CNc3ccc(C(=O)N[C@@H](CCC(=O)O)C(=O)O)cc3)cnc2[nH]1	1.07 ± 0.057	0.977 ± 0.075	1.03 ± 0.044	1.01 ± 0.098	1.05 ± 0.12
CC(c1cc2ccccc2s1)N(O)C(N)=O (stereo not given)	1.03 ± 0.067	1.02 ± 0.057	1.05 ± 0.035	1.13 ± 0.014	0.946 ± 0.074
CC(C)CCC[C@@H](C)[C@H]1CC[C@H]2[C@@H]3CC[C@@H]4C[C@H](O)CC[C@]4(C)[C@H]3CC[C@]12C	1.06 ± 0.028	1.01 ± 0.033	1.02 ± 0.076	0.985 ± 0.036	1.03 ± 0.07
CC[C@H](C)C(=O)O[C@H]1C[C@H](O)C=C2C=C[C@H](C)[C@H](CC[C@@H](O)C[C@@H](O)CC(=O)O)[C@H]21	1.03 ± 0.014	1.02 ± 0.028	0.989 ± 0.0028	1.04 ± 0.076	0.928 ± 0.16
CN(C)[C@@H]1C(O)=C(C(N)=O)C(=O)[C@@]2(O)C(O)=C3C(=O)c4c(O)ccc(Cl)c4[C@@](C)(O)[C@H]3C[C@@H]12	1.05 ± 0.028	1.1 ± 0.085	1.02 ± 0.014	1.11 ± 0.13	0.99 ± 0.0042
CC(C)c1c(C(=O)Nc2ccccc2)c(-c2ccccc2)c(-c2ccc(F)cc2)n1CC[C@@H](O)C[C@@H](O)CC(=O)O	0.9915 ± 0.0092	1 ± 0.069	1.01 ± 0.076	0.966 ± 0.09	0.909 ± 0.013
COC(=O)c1c(OC)cc2c(c1C)Oc1c(Cl)c(O)c(Cl)c(C)c1C(=O)O2	1.02 ± 0.036	1.04 ± 0.014	0.99 ± 0.0042	1.05 ± 0.085	0.954 ± 0.028
Nc1ccc(S(=O)(=O)Nc2cnc3ccccc3n2)cc1	0.996 ± 0.02	1.07 ± 0.028	1 ± 0.08	1.11 ± 0.085	1.045 ± 0.0071
O=C(O)/C=C/c1ccccc1	1.09 ± 0.17	1.08 ± 0.092	1.09 ± 0.035	0.928 ± 0.086	1.05 ± 0.035
OC(CCN1CCCCC1)(c1ccccc1)c1ccccc1	0.982 ± 0.068	0.916 ± 0.051	1.02 ± 0.014	0.834 ± 0.2	0.878 ± 0.019
